Results from PubChem BioAssay (NCATS).
Several values for one entry are separate records, joined by “and”; a condition that tells them apart may be missing. Equal entries are not always repeated. Records with an inconclusive call do not appear. Entries that show only a call come without a potency. Values without a mark were called inactive. Activity calls are given as the source filed them. Calls follow the shape of the dose curve; as a rule, active = well fitted inhibition curve with a large enough effect in the repeat runs; inconclusive = weak or mixed curves; inactive = flat fitted curve, though single readings scatter.

Molecular target: Cytochrome P450 2D6 (Homo sapiens) (UniProt P10635)
Test: Cytochrome P450 family 2 subfamily D member 6 (CYP2D6) small molecule antagonists: luciferase biochemical (cell-free) qHTS assay (AID 1645840); also: nearly all actives have a fitted effect of over 55% in size
Conditions: P450-Glo CYP2D6 enzyme, luciferin luminescence, 1 h; series mostly up to 57.4 µM
Procedure: National Center for Advancing Translational Sciences [NCATS] Assay Overview: Cytochrome P450 (CYP) enzymes are membrane-bound hemeproteins that play a key role in metabolism of drugs and xenobiotics. Assaying the effect of chemicals on CYP isozymes is useful to minimize the adverse drug reactions and toxicities in drug development process. Chemical compounds were tested for their effect on CYP enzyme activities by using P450-Glo (TM) screening systems (Promega Corporation, Madison, WI). These systems provide a luminescent method containing proluciferin substrates and are converted to luciferin products by CYP isozymes. The luciferin products formed are detected with a luciferin detection reagent, and the amount of light produced is proportional to CYP activity. P450-Glo (TM) CYP2D6 screening system (Catalog. No. V9890) was used to detect the compounds that interfere in CYP2D6 activity.
Assay Protocol Summary: Two ul of enzyme-substrate mix was dispensed into medium binding white/solid 1536-well plates (Greiner Bio-One North America Inc., Monroe, NC) using a Flying Reagent Dispenser (FRD, Aurora Discovery, San Diego, CA). […] The assay plates were incubated at room temperature for 10 min. Then 2 ul of NADPH regeneration solution was added to each well of the assay plates using an FRD and incubated at room temperature for 1 h. The reaction was stopped by adding 4 ul of detection reagent using an FRD and after 20 min incubation at room temperature, the luminescence signal was measured using a ViewLux plate reader (Perkin Elmer, Shelton, CT). Data were expressed as relative luminescence units.
Potency is read from the fitted curve at half-maximal effect.

Chain of Cytochrome P450 2D6 (Homo sapiens) (P10635 whole entry, looked up): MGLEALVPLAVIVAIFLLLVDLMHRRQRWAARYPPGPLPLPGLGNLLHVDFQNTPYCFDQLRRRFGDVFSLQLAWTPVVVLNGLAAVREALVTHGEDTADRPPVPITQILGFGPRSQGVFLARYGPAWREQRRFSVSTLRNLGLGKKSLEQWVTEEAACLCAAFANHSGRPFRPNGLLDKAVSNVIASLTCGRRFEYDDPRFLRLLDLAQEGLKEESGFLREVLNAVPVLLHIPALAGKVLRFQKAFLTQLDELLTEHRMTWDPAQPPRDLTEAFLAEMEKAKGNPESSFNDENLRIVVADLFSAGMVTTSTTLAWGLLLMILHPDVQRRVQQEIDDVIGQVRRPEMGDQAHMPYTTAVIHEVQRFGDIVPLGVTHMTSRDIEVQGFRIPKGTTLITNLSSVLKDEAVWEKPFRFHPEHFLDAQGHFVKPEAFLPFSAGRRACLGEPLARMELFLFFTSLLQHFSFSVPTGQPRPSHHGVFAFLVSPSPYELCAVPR

Row | Compound | Potency | activity change, negative = inhibition
1 | CN(C)CCN(Cc1ccc(Cl)cc1)c1ccccn1 | 0.0692 µM (active) | –
2 | CC(C)(OCc1nn(Cc2ccccc2)c2ccccc12)C(=O)O | inactive | –
3 | Cc1cnc(CNC(=O)c2c(=O)c3ccc(N4CCCN(C)CC4)nc3n3c2sc2ccccc23)cn1 | inactive | –
4 | O=C(O)CCNc1cc(N2CCc3ccccc3CC2)nc(-c2ccccn2)n1 | – | 10.8% [at 11.5 µM]
5 | Cc1cn([C@@H]2C[C@@H](O)[C@H](CO)O2)c(=O)[nH]c1=O | inactive | –
6 | c1ccc(CNc2nc(N3CCOc4ccccc43)nc3c2CCCC3)cc1 | 3.01 µM (active) | –
7 | CN(C)c1nc(Cc2ccc(NC(=O)c3ccc(C(F)(F)F)cc3)cc2)nc(N(C)C)c1CC(=O)O | inactive | –
8 | CCN1C[C@H](C)n2c(c(O)c3c(=O)n(Cc4ccc(F)c(Cl)c4)nc(C(=O)NC)c32)C1=O | inactive | –
9 | CCN1CCC(n2cc(CNc3cc(Cl)c4ncc(C#N)c(Nc5ccc(F)c(Cl)c5)c4c3)nn2)CC1 | 12 µM (active) | –
10 | O=C(Nc1cccc2c(=O)cc(-c3nn[nH]n3)oc12)c1ccc(OCCCCc2ccccc2)cc1 | 15.5 µM (active) | –
11 | CN(C)CCOc1cc(-c2cn[nH]c2)ccc1NC(=O)C1COc2ccccc2O1 (stereo not given) | 2.68 µM (active) | –
12 | CC(C)(O)CC(=O)NCCn1ccc2ncnc(Nc3ccc(Oc4cccc(C(F)(F)F)c4)c(Cl)c3)c21 | 12 µM (active) | –
13 | COC(=O)N1CCN(Cc2cccc(NC(=O)Nc3ccc(C)nc3)c2F)CC1 | inactive | –
14 | Cc1nn(Cc2ccccc2Cl)c(C)c1CN(C)CC(O)COc1ccc(Cl)cc1 (stereo not given) | 0.536 µM (active) | –
15 | Cc1csc(-c2nnc(Nc3ccc(Oc4ncccc4-c4ccnc(N)n4)cc3)c3ccccc23)c1 | inactive | –
16 | OC[C@H]1O[C@@H](OCCc2ccc(O)cc2)[C@H](O)[C@@H](O)[C@H]1O | inactive | –
17 | c1cc(OCCN2CCCCC2)cc(-c2n[nH]c3ccc(-c4ncn[nH]4)cc23)c1 | 15.1 µM (active) | –
18 | COc1ccnc(CS(=O)c2nc3ccc(OC(F)F)cc3[nH]2)c1OC (stereo not given) | 5.49 µM (active) and 16.9 µM (active) | –
19 | Nc1ccc(-c2ccc3ncc4ccc(=O)n(-c5cccc(C(F)(F)F)c5)c4c3c2)cn1 | 23.9 µM (active) | –
20 | CC(C)(C)c1nc(-c2cccc(NS(=O)(=O)c3c(F)cccc3F)c2F)c(-c2ccnc(N)n2)s1 | inactive | –

Row | Compound | Potency | activity change, negative = inhibition
21 | COc1ccc(-c2nc3ccc(C4=NNC(=O)CC4C)cc3[nH]2)cc1 (stereo not given) | inactive | –
22 | CCc1cc(-c2n[nH]c(C)c2-c2ccc3c(c2)OCCO3)c(O)cc1O | 4.25 µM (active) | –
23 | Clc1ccc(COC(Cn2ccnc2)c2ccc(Cl)cc2Cl)c(Cl)c1 (stereo not given) | 1.07 µM (active) | –
24 | CC(C)C[C@@H](C(=O)N[C@H](C(=O)OC1CCCC1)c1ccccc1)[C@H](O)C(=O)NO | inactive | –
25 | CCOC(=O)N1c2ccc(C(F)(F)F)cc2[C@@H](N(Cc2cc(C(F)(F)F)cc(C(F)(F)F)c2)C(=O)OC)C[C@H]1CC | inactive | –
26 | Cc1cc(-c2ncc(CC(=O)Nc3ccc(-c4cnccn4)cn3)cc2C)ccn1 | inactive | –
27 | Cc1ccccc1C(C(=O)NC1CCCCC1)N(C(=O)CNc1ccc(C#N)cc1)c1cccc(F)c1 (stereo not given) | inactive | –
28 | O=C(CCCN1CCN(c2ccc(F)cc2)CC1)NC1c2ccccc2CSc2ccccc21 (stereo not given) | 4.36 µM (active) | –
29 | CN1[C@H]2CC[C@H]1CC(OC(=O)c1c[nH]c3ccccc13)C2 (stereo not given in full) | 12 µM (active) | –
30 | O=C(c1ccc(F)c(F)c1Nc1ccc(I)cc1F)N1CC(O)([C@H]2CCCCN2)C1 | 3.01 µM (active) | –
31 | COc1ccc(-c2cc3nccn3c(Nc3ncccc3C(N)=O)n2)cc1OC | inactive | –
32 | c1ccc(-c2oc3ncnc(NC[C@@H]4CCCO4)c3c2-c2ccccc2)cc1 | 10.7 µM (active) | –
33 | Cc1cnc(-c2cc(N3CCN(C(=O)CCS(C)(=O)=O)CC3)ncc2Cl)c(C)c1 | inactive | –
34 | Cc1cccc(Nc2nc(N[C@@H]3CCCC[C@H]3N)ncc2C(N)=O)c1 | 15.1 µM (active) | –
35 | Fc1ccc(CNc2ncnc3ccc(F)cc23)cc1 | 16.9 µM (active) | –
36 | NS(=O)(=O)c1ccc(Nc2nc(OCC3CCCCC3)c3[nH]cnc3n2)cc1 | 19 µM (active) | –
37 | Cc1ccccc1-n1c(Cn2nc(-c3cccc(O)c3)c3c(N)ncnc32)nc2cccc(C)c2c1=O | inactive | –
38 | C[C@@H]1CCO[C@H]2Cn3cc(C(=O)NCc4ccc(F)cc4F)c(=O)c(O)c3C(=O)N12 | inactive | –
39 | COc1cc2ncnc(Nc3cc(Br)c(O)c(Br)c3)c2cc1OC | inactive | –
40 | C[C@@H](N)c1ccc(C(=O)Nc2ccnc3[nH]ccc23)cc1 | inactive | –
